Data taken from PubChem BioAssay (EPA / NIEHS).
Where “and” joins values, the source holds several entries; their conditions need not be identical. Identical values can stand only once. Records with an inconclusive call do not appear. More than one record can exist for a structure, and the calls need not agree. Calls of active or inactive are those of the source. How the source made its calls, unless noted: active means hit-call score of the fitted dose curve at least 0.9, where 1 is the maximum; inactive means score below 0.9.

What was measured:
[1] = read-out: Collagen I, COL1A1 (gene 1277); experiment: BSK_MyoF_CollagenI: BioMAP Diversity Plus: MyoF Assay for Collagen I Biomarker Activity (AID 2284238); settings: primary human lung fibroblasts
Summary of the method: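 Lung fibroblasts (human primary) dosed, 24 h; Collagen I by ELISA; positive-direction fit vs DMSO control. Parallel SRB total-protein staining (0.1% SRB, 10% TCA fixation, 560 nm) flags overt cytotoxicity.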

[2] = read-out: Collagen III, COL3A1 (gene 1281); experiment: BSK_MyoF_CollagenIII: BioMAP Diversity Plus: MyoF Assay for Collagen III Biomarker Activity (AID 2284239); settings: primary human lung fibroblasts
Summary of the method: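 ELISA read-out of collagen III from human lung fibroblasts after 24 h of chemical treatment. The DMSO control served as negative control and baseline, with values fitted in the positive direction.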

[3] = read-out: Interleukin 17F (IL17F), IL17F (gene 112744); experiment: BSK_BT_xIL17F: BioMAP Diversity Plus: BT Assay for Interleukin 17F (IL17F) Biomarker Activity (AID 2284243); settings: primary human B cells with PBMC
Summary of the method: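 Compound was added to co-cultures of human B cells and PBMC. After 24 hours, IL-17F released into the medium was measured with LumineX xMAP technology. Responses were then fitted upward relative to DMSO.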

[4] = read-out: Interleukin 2 (IL2), IL2 (gene 3558); experiment: BSK_BT_xIL2: BioMAP Diversity Plus: BT Assay for Interleukin 2 (IL2) Biomarker Activity (AID 2284245); settings: primary human B cells with PBMC
Summary of the method: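 The BT system combines human B cells with peripheral blood mononuclear cells. Twenty-four hours after chemical dosing, secreted IL-2 was measured with xMAP bead technology, and responses were analyzed as increases over DMSO controls.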

[5] = read-out: Basic fibroblast growth factor (bFGF), FGF2 (gene 2247); experiment: BSK_MyoF_bFGF: BioMAP Diversity Plus: MyoF Assay for Basic fibroblast growth factor (bFGF) Biomarker Activity (AID 2284246); settings: primary human lung fibroblasts
Summary of the method: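 Chemicals are added to human lung fibroblast cultures and incubated 24 h. bFGF is then measured by ELISA, while parallel cultures receive SRB staining for total protein as a cytotoxicity check. Data are fitted upward against DMSO.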

[6] = read-out: Collagen IV, COL4A1 (gene 1282); experiment: BSK_MyoF_CollagenIV: BioMAP Diversity Plus: MyoF Assay for Collagen IV Biomarker Activity (AID 2284247); settings: primary human lung fibroblasts
Summary of the method: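 Human lung fibroblast system, 24 h chemical exposure. Endpoint: Collagen IV by ELISA, upward fit vs DMSO.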

[7] = read-out: Plasminogen activator inhibitor-1 (PAI1), SERPINE1 (gene 5054); experiment: BSK_MyoF_PAI1: BioMAP Diversity Plus: MyoF Assay for Plasminogen activator inhibitor-1 (PAI1) Biomarker Activity (AID 2284256); settings: primary human lung fibroblasts
Summary of the method: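 Primary human lung fibroblasts are dosed and incubated 24 h. PAI-1 is then measured by ELISA, while parallel cultures undergo SRB staining for overt cytotoxicity. Increases over DMSO define activity.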

[8] = read-out: Interleukin-8 (IL8), CXCL8 (gene 3576); experiment: BSK_MyoF_IL8: BioMAP Diversity Plus: MyoF Assay for Interleukin-8 (IL8) Biomarker Activity (AID 2284261); settings: primary human lung fibroblasts
Summary of the method: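 IL-8 levels were measured by ELISA in human lung fibroblasts harvested 24 h after compound addition. Responses were analysed as gain of signal over the DMSO baseline.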

Decorin, DCN (gene 1634) = experiment: BSK_MyoF_Decorin: BioMAP Diversity Plus: MyoF Assay for Decorin Biomarker Activity (AID 2284265); settings: primary human lung fibroblasts
Summary of the method: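 Compound is added to lung fibroblast cultures; cells incubate 24 h; decorin is then measured by ELISA; the response is analysed upward against DMSO controls.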

[9] = CCTE_Mundy_HCI_Cortical_NOG_BPCount: CCTE's Neurite Outgrowth Assay in rat cortical cells for Branch Point Count, Mundy Lab (AID 2284237);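 on AC50: branch points counted about two days after chemical exposure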
Summary of the method: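 Measured 50.33 h after dosing, this morphology endpoint uses rat primary cortical cultures labelled for betaIII-tubulin. Branch points are quantified by high-content imaging, with DMSO as negative control and baseline.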

[10] = CCTE_Mundy_HCI_hNP1_Casp3_7: CCTE's Caspase-Glo 3/7 Assay in human neuroprogenitor cells for Apoptosis, Mundy Lab (AID 2284240)
Summary of the method: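 Luminescent caspase-3/7 readout, 26.5 h post-dose, in human neural progenitor cells from WA09 embryonic stem cells. Cells grew 40–44 h at 37 °C, 5% CO2 before chemical addition. Activity analysed as signal increase over DMSO baseline.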

[11] = CCTE_Mundy_HCI_hNP1_CellTiter: CCTE's Cell Titer-Glo 2 Assay in human neuroprogenitor cells for Viability, Mundy Lab (AID 2284241; active means hit-call score of the fitted dose curve at least 0.9, where 1 is the maximum)
Summary of the method: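 Viability read as luminescent ATP content (CellTiter-Glo, 30 min room temperature) twenty-four hours after dosing, relative to DMSO. Cells: WA09-derived hNP1 neuroprogenitors on poly-L-ornithine/laminin, plated 40 to 44 hours before chemical.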

[12] = CCTE_Mundy_HCI_Cortical_Synap_Neur_Matur_NeuronCount: CCTE's Synaptogenesis and Neurite Maturation Assay in rat cortical cells for Neuron Count, Mundy Lab (AID 2284242; active means hit-call score of the fitted dose curve at least 0.9, where 1 is the maximum;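 on AC50: neuron number from Hoechst nuclei and MAP2 staining by high-content imaging; hits reduce neuron count versus DMSO baseline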)
Summary of the method: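 Cortical cells from rat are plated, treated with AraC at DIV 5, and exposed to test chemicals with a media change at DIV 7. At DIV 12 they are fixed and immunostained (MAP2, synaptophysin), and imaged neuron counts are compared against DMSO controls.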

[13] = read-out: Actin alpha 1 (ACTA1), ACTA1 (gene 58); experiment: BSK_MyoF_ACTA1: BioMAP Diversity Plus: MyoF Assay for Actin alpha 1 (ACTA1) Biomarker Activity (AID 2284244); settings: primary human lung fibroblasts
Summary of the method: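 Cells were exposed to chemical for 24 h before a-SMA levels were quantified by ELISA in human lung fibroblasts. Increases were fitted against DMSO as negative control; parallel SRB staining (0.1% after 10% TCA fixation, 560 nm) assessed cytotoxicity.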

[14] = CCTE_Mundy_HCI_Cortical_NOG_NeuronCount: CCTE's Neurite Outgrowth Assay in rat cortical cells for Neuron Count, Mundy Lab (AID 2284236; active means hit-call score of the fitted dose curve at least 0.9, where 1 is the maximum;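 further: neurons counted by imaging betaIII-tubulin and Hoechst stained cortical cells; cells exposed to compound for about 48 hours before fixation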)
Summary of the method: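 Read-out: neuron number by high-content imaging of betaIII-tubulin (Alexa Fluor-488) and Hoechst-labelled rat primary cortical cells.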

Measured: AC50

c1ccc2sc(SNC3CCCCC3)nc2c1
inactive: [1] | [2] | [5] | [6] | [7] | Decorin, DCN (gene 1634)
active: [3] 32.1 µM | [4] 28.9 µM | [8] 6.46 µM

CC(C)[C@@H](Nc1ccc(C(F)(F)F)cc1Cl)C(=O)OC(C#N)c1cccc(Oc2ccccc2)c1 (stereo partly specified)
inactive: [9] | [10] | [11] | [12]

CCCCN(CCCC)C(=S)[S-].CCCCN(CCCC)C(=S)[S-].[Ni+2]
not listed: [9] | [10] | [11] | [12] | [14]
inactive: all other assays above

NC(=O)CCl
active: [4] 20 µM
not listed: [9] | [10] | [11] | [12] | [14]
inactive: all other assays above

CC1(C)[C@H](C(=O)O[C@H](C#N)c2cccc(Oc3ccccc3)c2)[C@@H]1/C=C(\Cl)C(F)(F)F
inactive: [14] | [1] | [2] | [10] | [13] | [5] | [6] | [7] | [8] | Decorin, DCN (gene 1634)
active: [9] 20.2 µM | [12] 3.56 µM | [3] 17.1 µM and 14.6 µM | [4] 17.1 µM and 14.2 µM | [7] 0.0141 µM

CCOP(=S)(OCC)OP(=S)(OCC)OCC
not listed: [9] | [10] | [11] | [12] | [14]
inactive: all other assays above

Cc1ccc(OP(=O)(Oc2ccc(C)cc2C)Oc2ccc(C)cc2C)c(C)c1
inactive: [1] | [5] | [6] | [7] | [8] | Decorin, DCN (gene 1634)
active: [2] 20 µM | [3] 24.9 µM | [4] 12 µM

CS(=O)(=O)c1ccc(C(=O)C2C(=O)CCCC2=O)c(Cl)c1COCC(F)(F)F
inactive: [14] | [9] | [10] | [11]

CCOP(=S)(OCC)SCS(=O)(=O)C(C)(C)C
not listed: [9] | [10] | [11] | [12] | [13] | [14]
inactive: all other assays above

CCOP(=O)(OCC)SCCSCC
not listed: [9] | [10] | [11] | [12] | [13] | [14]
inactive: all other assays above

CNC(=O)CSP(=O)(OC)OC
inactive: [14] | [9] | [10] | [11]

Nc1c(Oc2ccccc2)cc(O)c2c1C(=O)c1ccccc1C2=O
active: [6] 2.54 µM | [8] 10 µM
not listed: [9] | [10] | [11] | [12] | [14]
inactive: all other assays above

O=c1oc2ccccc2c(O)c1C(CC(O)c1ccc(-c2ccc(Br)cc2)cc1)c1ccccc1 (stereo unspecified)
inactive: [3] | [4]
active: [1] 1.94 µM | [2] 2.53 µM | [13] 2.76 µM | [5] 11.5 µM | [6] 5.33 µM | [7] 3.64 µM | [8] 19.1 µM | Decorin, DCN (gene 1634) 9.45 µM

Cc1cc(C(F)(C(F)(F)F)C(F)(F)F)ccc1NC(=O)c1cccc(I)c1C(=O)NC(C)(C)CS(C)(=O)=O
inactive: [14] | [9] | [10] | [11]

CC(C)=CC1C(C(=O)OCc2cccc(Oc3ccccc3)c2)C1(C)C (stereo unspecified)
active: [3] 20 µM | [4] 20 µM
inactive: [1] | [2] | [5] | [6] | [7] | [8] | Decorin, DCN (gene 1634)
